Experimental data reported in PubChem BioAssay.
Activity calls are given as the source filed them.

Legend:
[1] = tested on: Plasmodium falciparum Sir2 (PF13_0152, Sir2A); assay: Plasmodium falciparum Sir2A binding compounds – biochemical, small-molecule microarray, 635 nm fluorescence, primary screen (AID 1098); conditions: fluorescence 635 nm, higher = more signal;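 note: score merges spot fluorescence intensity with its signal-to-noise ratio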
[2] = probe aDKK1 binding to arrayed compounds – biochemical, biotinylated probe, 635/667 nm fluorescence, primary screen (AID 1099); conditions: small-molecule microarray, higher = more signal;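 note: score merges 667nm spot fluorescence with signal to noise across triplicate slides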
[3] = probe aCHRDL2 binding to arrayed compounds – biochemical, biotinylated probe, 635/667 nm fluorescence, primary screen (AID 1100); conditions: small-molecule microarray, higher = more signal
[4] = change in splice reporter luminescence, either direction, cell-based, HEK293, spliceosome inhibition project, primary screen (AID 1101); conditions: HEK293 splicing luciferase reporter, 24 h, higher = more signal, called active from +8 up or from −8 down;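 note: HEK293 cells carrying a splicing-competent luciferase reporter gene; test concentration not given here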
[5] = target: Fibroblast growth factor 10 (Homo sapiens) (UniProt O15520); assay: compounds binding fibroblast growth factor 10 – biochemical, small-molecule microarray, 635 nm fluorescence, primary screen (AID 1102); conditions: FGF10 binding, fluorescence 635 nm, higher = more signal
Sequence of Fibroblast growth factor 10 (Homo sapiens) (O15520 whole entry, looked up): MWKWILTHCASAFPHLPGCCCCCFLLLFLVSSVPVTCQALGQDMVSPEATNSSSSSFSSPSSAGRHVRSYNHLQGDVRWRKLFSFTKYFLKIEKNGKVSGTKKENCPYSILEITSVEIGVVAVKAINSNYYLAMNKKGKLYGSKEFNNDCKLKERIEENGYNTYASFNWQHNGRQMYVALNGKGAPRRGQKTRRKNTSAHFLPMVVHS

[6] = tested on: glycogen synthase kinase-3 (GSK3A per assay name; protocol says GSK3B); assay: compounds binding glycogen synthase kinase-3 – biochemical, small-molecule microarray, 635 nm fluorescence, GSK3A, primary screen (AID 1103); conditions: fluorescence 635 nm, higher = more signal; note: the record names both GSK3A and GSK3B
[7] = target: Epidermal growth factor receptor (Homo sapiens) (UniProt P00533); assay: compounds binding epidermal growth factor receptor – biochemical, small-molecule microarray, 635 nm fluorescence, primary screen (AID 1104); conditions: EGFR binding, higher = more signal;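 note: score merges 667 nm emission intensity with spot signal to noise over triplicate slides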
Sequence of Epidermal growth factor receptor (Homo sapiens) (P00533 whole entry, looked up): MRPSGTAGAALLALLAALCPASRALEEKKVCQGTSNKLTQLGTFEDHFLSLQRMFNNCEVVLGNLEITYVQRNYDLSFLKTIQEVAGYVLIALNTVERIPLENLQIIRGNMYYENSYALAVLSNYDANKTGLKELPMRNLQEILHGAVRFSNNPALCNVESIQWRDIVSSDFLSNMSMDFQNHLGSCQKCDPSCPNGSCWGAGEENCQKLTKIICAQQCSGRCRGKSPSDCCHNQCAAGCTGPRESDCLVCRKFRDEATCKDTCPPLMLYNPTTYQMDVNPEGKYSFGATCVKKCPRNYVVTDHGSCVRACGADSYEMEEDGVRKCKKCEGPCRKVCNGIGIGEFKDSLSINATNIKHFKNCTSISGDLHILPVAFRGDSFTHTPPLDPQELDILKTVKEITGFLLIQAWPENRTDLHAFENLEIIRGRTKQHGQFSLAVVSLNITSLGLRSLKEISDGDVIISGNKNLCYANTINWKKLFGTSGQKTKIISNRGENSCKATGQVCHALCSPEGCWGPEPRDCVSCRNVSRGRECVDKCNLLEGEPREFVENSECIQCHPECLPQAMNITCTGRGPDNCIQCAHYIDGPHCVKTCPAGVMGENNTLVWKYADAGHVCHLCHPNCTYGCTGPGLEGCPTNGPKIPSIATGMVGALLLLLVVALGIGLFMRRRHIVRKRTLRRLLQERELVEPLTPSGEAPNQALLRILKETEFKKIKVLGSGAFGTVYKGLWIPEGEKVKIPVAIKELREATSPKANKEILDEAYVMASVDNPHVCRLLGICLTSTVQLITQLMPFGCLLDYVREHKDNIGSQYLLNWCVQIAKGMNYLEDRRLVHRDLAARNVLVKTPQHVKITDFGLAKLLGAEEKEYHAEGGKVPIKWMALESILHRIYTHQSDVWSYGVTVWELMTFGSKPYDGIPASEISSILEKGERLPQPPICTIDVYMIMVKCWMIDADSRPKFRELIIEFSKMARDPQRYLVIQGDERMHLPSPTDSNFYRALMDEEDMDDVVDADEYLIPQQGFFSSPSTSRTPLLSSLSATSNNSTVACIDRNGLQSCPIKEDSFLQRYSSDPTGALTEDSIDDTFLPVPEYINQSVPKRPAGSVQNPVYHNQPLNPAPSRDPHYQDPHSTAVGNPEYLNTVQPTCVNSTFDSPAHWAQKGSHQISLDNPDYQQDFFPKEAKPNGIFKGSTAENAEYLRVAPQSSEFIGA

[8] = target: Follistatin-related protein 3 (Homo sapiens) (UniProt O95633); assay: compounds binding follistatin-related protein 3 – biochemical, small-molecule microarray, 635 nm fluorescence, primary screen (AID 1105); conditions: FSTL3 binding, higher = more signal;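 note: score merges emission near 667 nm and signal to noise per printed spot across three slides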
Sequence of Follistatin-related protein 3 (Homo sapiens) (O95633 whole entry, looked up): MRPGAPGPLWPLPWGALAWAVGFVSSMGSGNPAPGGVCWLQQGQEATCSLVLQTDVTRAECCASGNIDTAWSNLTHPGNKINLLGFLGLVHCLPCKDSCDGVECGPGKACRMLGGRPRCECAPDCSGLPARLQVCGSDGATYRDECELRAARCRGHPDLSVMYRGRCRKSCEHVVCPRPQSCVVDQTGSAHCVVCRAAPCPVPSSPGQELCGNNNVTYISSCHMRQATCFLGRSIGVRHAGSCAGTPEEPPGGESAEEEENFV

[9] = target: Dickkopf-related protein 1 (Homo sapiens) (UniProt O94907); assay: small molecules binding DKK1 protein – biochemical, small-molecule microarray, 635 nm fluorescence scan, primary screen (AID 1106); conditions: higher = more signal;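 note: score merges emission near 667 nm with signal to noise over three replicate slides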
Sequence of Dickkopf-related protein 1 (Homo sapiens) (O94907 whole entry, looked up): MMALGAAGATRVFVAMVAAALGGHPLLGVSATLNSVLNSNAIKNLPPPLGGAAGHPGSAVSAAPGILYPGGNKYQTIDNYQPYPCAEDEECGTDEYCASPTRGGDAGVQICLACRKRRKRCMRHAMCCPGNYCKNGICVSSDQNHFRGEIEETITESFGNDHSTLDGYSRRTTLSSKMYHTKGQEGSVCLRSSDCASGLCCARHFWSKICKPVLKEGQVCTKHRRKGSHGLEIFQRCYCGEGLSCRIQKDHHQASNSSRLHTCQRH

[10] = tested on: Inhibin beta A chain (activin A); assay: small molecules binding activin A – biochemical, small-molecule microarray, 635 nm fluorescence scan, primary screen (AID 1107); conditions: INHBA, higher = more signal;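 note: mouse activin A protein probed at 4.33 µg/mL on printed slides; score merges bound-protein fluorescence near 667 nm with spot signal-to-noise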
[11] = tested on: Human papillomavirus type 1a protein E7 (residues 44-93); assay: small molecules binding HPV E7 44-93 – biochemical, small-molecule microarray, residues 44-93, 635 nm fluorescence, primary screen (AID 1108); conditions: fluorescence 635 nm, higher = more signal;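 note: E7 fragment applied at 1 µg/mL in TBST for 1 h at 4 C; score combines spot fluorescence with its signal to noise ratio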
[12] = hepatitis C replication reporter changes, two-sided – Huh7 cells, luciferase reporter, HCV replication inhibitor project, primary screen (AID 1109); conditions: Huh7 HCV replicon luciferase reporter, 48 h; higher = more signal;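 note: huh7 hepatoma cells harbouring a luciferase neomycin HCV replicon reporter; luciferase luminescence as measure of HCV replicon replication; test concentration not given here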
[13] = target: Left-right determination factor 2 (Homo sapiens) (UniProt O00292); assay: small molecules binding LEFTY2 protein – biochemical, small-molecule microarray, 635 nm fluorescence scan, primary screen (AID 1110); conditions: higher = more signal
Sequence of Left-right determination factor 2 (Homo sapiens) (O00292 whole entry, looked up): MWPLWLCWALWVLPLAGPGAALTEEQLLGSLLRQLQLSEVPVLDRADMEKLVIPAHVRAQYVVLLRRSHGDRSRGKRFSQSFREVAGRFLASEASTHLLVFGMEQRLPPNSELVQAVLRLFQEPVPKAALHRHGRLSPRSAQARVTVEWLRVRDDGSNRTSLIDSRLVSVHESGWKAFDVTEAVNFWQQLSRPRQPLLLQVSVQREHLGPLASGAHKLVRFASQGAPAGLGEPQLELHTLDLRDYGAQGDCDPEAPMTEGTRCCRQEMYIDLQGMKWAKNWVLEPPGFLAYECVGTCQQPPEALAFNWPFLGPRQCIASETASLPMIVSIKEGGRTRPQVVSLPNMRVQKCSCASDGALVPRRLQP

[14] = target: Calmodulin-1 (Homo sapiens) (UniProt P0DP23); assay: small molecules binding calmodulin-1 with EGTA – biochemical, small-molecule microarray, Cy5-labelled CALM1, profiling panel (AID 1111); conditions: Cy5-CALM1 binding fluorescence, higher = more signal;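 note: labelled calmodulin applied in Tris saline Tween buffer holding calcium plus EGTA and DTT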
[15] = target: Calmodulin-1 (Homo sapiens) (UniProt P0DP23); assay: small molecules binding Ca-loaded calmodulin-1 – biochemical, small-molecule microarray, Cy5-labelled CALM1, plus calcium, artefact control for SMM control-protein annotation, profiling panel (AID 1112); conditions: Cy5-CALM1 binding fluorescence, higher = more signal;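 note: score merges spot fluorescence with signal to noise from triplicate slides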
[16] = probe aWnt5a binding to arrayed compounds – biochemical, biotinylated probe, 635/667 nm fluorescence, primary screen (AID 1113); conditions: small-molecule microarray, higher = more signal;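 note: score merges 667 nm fluorescence intensity with signal-to-noise per printed feature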
[17] = probe aShh binding to arrayed compounds – biochemical, biotinylated probe, 635/667 nm fluorescence, primary screen (AID 1114); conditions: small-molecule microarray, higher = more signal;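 note: probe is biotin-labelled aShh protein from a stem cell growth factor screen; measures binding of labelled protein to compounds printed on the slide; score merges feature fluorescence at 667 nm with signal-to-noise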
[18] = probe aNog binding to arrayed compounds – biochemical, biotinylated probe, 635/667 nm fluorescence, primary screen (AID 1115); conditions: small-molecule microarray, higher = more signal;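 note: probe is biotinylated aNog protein used at 0.15 µg/mL for 1 h at 4 C; z-score combines 667 nm fluorescence of each spot with its signal to noise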
[19] = target: Torsin-1A-interacting protein 1 (Homo sapiens) (UniProt Q5JTV8); assay: compound microarray binding of lysate hLAP1 – cell lysate, small-molecule microarray, COS7 lysate, 635/667 nm fluorescence, primary screen (AID 1116); conditions: 635 nm fluorescence, higher = more signal
Sequence of Torsin-1A-interacting protein 1 (Homo sapiens) (Q5JTV8 whole entry, looked up): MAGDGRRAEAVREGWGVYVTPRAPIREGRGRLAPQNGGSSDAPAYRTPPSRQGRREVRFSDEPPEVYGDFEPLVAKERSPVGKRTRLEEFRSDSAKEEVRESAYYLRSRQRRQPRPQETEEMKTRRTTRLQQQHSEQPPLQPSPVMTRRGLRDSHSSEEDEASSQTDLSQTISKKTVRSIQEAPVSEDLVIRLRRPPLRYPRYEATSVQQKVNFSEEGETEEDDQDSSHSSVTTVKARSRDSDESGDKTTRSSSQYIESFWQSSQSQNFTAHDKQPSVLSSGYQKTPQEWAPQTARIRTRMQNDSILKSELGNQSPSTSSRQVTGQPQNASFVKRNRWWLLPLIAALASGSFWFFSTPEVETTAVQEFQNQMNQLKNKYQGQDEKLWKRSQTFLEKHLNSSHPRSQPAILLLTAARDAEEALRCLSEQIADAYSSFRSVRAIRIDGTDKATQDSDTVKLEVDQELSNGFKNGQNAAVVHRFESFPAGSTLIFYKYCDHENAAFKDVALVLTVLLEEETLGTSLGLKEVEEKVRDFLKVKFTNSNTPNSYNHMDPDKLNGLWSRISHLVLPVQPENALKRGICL

[20] = target: Alpha-bungarotoxin (Bungarus multicinctus) (UniProt P60615); assay: compounds binding labelled alpha-BTX control protein – biochemical, small-molecule microarray, Alexa647 label, 635/667 nm fluorescence, artefact control for SMM control protein annotation, profiling panel (AID 1117); conditions: alpha-BTX-A647 binding fluorescence, higher = more signal
Sequence of Alpha-bungarotoxin (Bungarus multicinctus) (P60615 whole entry, looked up): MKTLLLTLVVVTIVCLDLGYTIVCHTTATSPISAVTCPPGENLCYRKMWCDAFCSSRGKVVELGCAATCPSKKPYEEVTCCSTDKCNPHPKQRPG

Compound | composite z-score [1] | composite z-score [2] | composite z-score [3] | z-score [4] | composite z-score [5] | composite z-score [6] | composite z-score [7] | composite z-score [8] | composite z-score [9] | composite z-score [10] | composite z-score [11] | z-score [12] | composite z-score [13] | composite z-score [14] | composite z-score [15] | composite z-score [16] | composite z-score [17] | composite z-score [18] | composite z-score [19] | composite z-score [20]
COC(=O)[C@@]1(Cc2ccc(F)cc2)[C@H]2c3cc(C(=O)N(C)C)n(Cc4ccc(Cl)c(C(F)(F)F)c4)c3C[C@H]2CN1C(=O)c1ccccc1 | 0.546 | 1.6 | 1.46 | -2.25 (inactive) | 0.336 | 1.31 | 0.175 | 0.923 | -0.473 | 0.651 | 0.199 | -2.11 | -0.401 | 2.75 | 1.63 | -0.101 | -0.0578 | -0.222 | 2.41 | 2.36
O=C1O[C@H](c2ccccc2)[C@H](c2ccccc2)N2[C@H]1[C@@H](C(=O)N1CCCCCCC1)[C@]1(C(=O)Nc3ccc(C#CC4=CCCCC4)cc31)[C@H]2c1ccc(OCCO)cc1 | 1.87 | 2.63 | 1.36 | -1.68 (inactive) | 1.46 | 1.36 | 1.68 | 1.66 | 2.4 | 1.88 | 1.54 | -2.06 | 1.63 | 2.6 | 1.28 | 1.32 | 3.1 | 2.93 | 3.47 | 3.42
O=C1O[C@@H](c2ccccc2)[C@@H](c2ccccc2)N2[C@@H](c3ccccc3OCCO)[C@]3(C(=O)Nc4ccc(C#CC5=CCCCC5)cc43)[C@@H](C(=O)N3CCCCCCC3)[C@H]12 | 2.01 | 2.94 | 1.63 | -1.06 (inactive) | 1.54 | 1.39 | 1.81 | 1.75 | 2.56 | 1.8 | 1.52 | -3.29 | 1.74 | 3.02 | 1.72 | 1.4 | 3.21 | 3.35 | 5.37 | 3.65
CC(C)CNC(=O)[C@@]1(Cc2ccccc2I)c2ccccc2C(=O)N(C2CCCCC2)[C@H]1c1ccc(CO)cc1 | 1.53 | 0.778 | 1.02 | 1.14 (inactive) | 0.51 | -0.218 | -0.272 | 0.248 | -0.271 | 0.504 | 0.63 | -1.62 | -0.294 | 0.424 | 0.349 | 0.0477 | 0.199 | -0.237 | 0.961 | 3
COc1ccc(/C=C/C=O)cc1 | -0.166 | -0.201 | -0.32 | -0.903 (inactive) | 0.188 | 0.0929 | -0.0607 | 0.679 | 0.406 | 0.664 | -0.15 | 0.788 | 0.0844 | -1.14 | -0.732 | -0.228 | -0.253 | 0.148 | 0.0921 | -0.117
CC(CO)N1C(=O)[C@@H]2C3C(=O)OCCC/C=C\[C@H]3OC23C=CCN(C(C)(C)C)C(=O)[C@@H]13 (stereo not given in full) | 0.205 | -0.349 | -0.522 | 0.742 (inactive) | 0.259 | -0.0474 | -0.325 | 0.0856 | 0.113 | 0.0635 | -0.898 | 0.367 | -0.0466 | -0.565 | -0.769 | -0.192 | 0.108 | -0.147 | 0.859 | 0.149
